Experimental data taken from PubChem BioAssay AID1159580 (chemical genetic matrix, 2015).
Where “and” joins values, the source holds several entries; their conditions need not be identical. Equal values may be shown once. Among all 5,500 compounds or so, about 2,000 (36%) were called active. Roughly 18% stayed inconclusive and do not appear here. Cut-off read from the data, not from the text of the source: active = normalized growth mostly below about 0.91 (no sharp cut-off); inconclusive = no clear call, values can overlap the other calls; inactive = mostly above about 0.92. This is one part of the list.

Assay: chemical genetic growth profiling, strain panel (AID 1159580);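 note: tested at 20 µM; growth read once vehicle control cultures reached saturation at 30 °C; 1 = growth at the plate median or of vehicle wells; lower values mean less growth of the strain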
Settings: S. cerevisiae deletion strains, growth OD

Measured: normalized growth

C[C@@H]1O[C@@H](O[C@H]2CC[C@]3(C=O)C4CC[C@]5(C)[C@@H](C6=CC(=O)OC6)CC[C@]5(O)C4CC[C@]3(O)C2)[C@H](O)[C@H](O)[C@H]1O (stereo not given in full)
inactive: locus YAL021C, strain ccr4, hits give low values 1.02 | locus YAL026C, strain drs2, hits give low values 0.997 | locus YAL030W, strain snc1, hits give low values 0.998 | locus YBL061C, strain skt5, hits give low values 0.991 | locus YBR009C, strain hhf1, hits give low values 0.979 | locus YBR021W, strain FUR4, hits give low values 1.05 | locus YBR023C, strain chs3, hits give low values 0.999 | locus YBR171W, strain sec66, hits give low values 0.992 | locus YBR229C, strain ROT2, hits give low values 0.962 | locus YBR231C, strain swc5, hits give low values 0.987 | locus YBR279W, strain paf1, hits give low values 1 | locus YCL011C, strain gbp2, hits give low values 0.999 | locus YCL016C, strain dcc1, hits give low values 0.996 | locus YCL029C, strain bik1, hits give low values 0.985 | locus YCL061C, strain MRC1, hits give low values 1 | locus YCL069W, strain vba3, hits give low values 1.01 | locus YCR088W, strain abp1, hits give low values 0.997 | locus YDL005C, strain med2, hits give low values 0.999 | locus YDL035C, strain GPR1, hits give low values 0.999 | locus YDL040C, strain nat1, hits give low values 0.978 | locus YDL074C, strain BRE1, hits give low values 1.05 | locus YDL101C, strain DUN1, hits give low values 0.976 | locus YDL134C, strain PPH21, hits give low values 0.989 | locus YDL185W, strain tfp1, hits give low values 0.987 | locus YDL192W, strain arf1, hits give low values 0.99 | locus YDR001C, strain nth1, hits give low values 1 | locus YDR069C, strain doa4, hits give low values 0.984 | locus YDR101C, strain arx1, hits give low values 1.02 | locus YDR137W, strain rgp1, hits give low values 1.01 | locus YDR150W, strain NUM1, hits give low values 0.995 | locus YDR159W, strain sac3, hits give low values 0.95 | locus YDR162C, strain NBP2, hits give low values 0.934 | locus YDR195W, strain ref2 0.927 | locus YDR297W, strain sur2, hits give low values 0.996 | locus YDR318W, strain mcm21, hits give low values 0.979 | locus YDR334W, strain swr1, hits give low values 0.998 | locus YDR335W, strain msn5, hits give low values 1 | locus YDR388W, hits give low values 0.999 | locus YDR392W, strain spt3, hits give low values 0.88 | locus YDR502C, strain sam2, hits give low values 0.982 | locus YEL003W, strain gim4, hits give low values 0.999 | locus YEL037C, strain rad23, hits give low values 1.01 | locus YEL061C, strain CIN8 (second series), hits give low values 1 | locus YEL061C, strain CIN8, hits give low values 0.996 | locus YER015W, strain faa2, hits give low values 0.992 | locus YER016W, strain bim1, hits give low values 0.99 | locus YER110C, hits give low values 0.985 | locus YER111C, strain swi4, hits give low values 0.988 | locus YER155C, strain BEM2 (second series), hits give low values 0.978 | locus YER155C, strain BEM2, hits give low values 1.01 | locus YER167W, strain BCK2, hits give low values 0.999 | locus YFR010W, strain ubp6, hits give low values 0.999 | locus YGL078C, strain dbp3, hits give low values 0.989 | locus YGL086W, strain mad1, hits give low values 1.04 | locus YGL167C, strain pmr1, hits give low values 0.982 | locus YGL173C, strain kem1, hits give low values 0.99 | locus YGL227W, strain vid30, hits give low values 0.99 | locus YGL240W, strain doc1, hits give low values 0.969 | locus YGL248W, strain PDE1, hits give low values 0.976 | locus YGL253W, strain hxk2, hits give low values 0.992 | locus YGR078C, strain PAC10, hits give low values 0.974 | locus YGR135W, strain pre9, hits give low values 0.966 | locus YGR229C, strain SMI1, hits give low values 0.987 | locus YGR252W, strain gcn5, hits give low values 0.953 | locus YHR013C, strain ard1, hits give low values 0.954 | locus YHR027C, strain rpn1, hits give low values 0.996 | locus YHR030C, strain SLT2, hits give low values 1.01 and 0.997 | locus YHR079C, strain IRE1 (second series), hits give low values 1.01 | locus YHR079C, strain IRE1, hits give low values 0.992 | locus YHR094C, strain hxt1, hits give low values 0.986 | locus YHR129C, strain ARP1, hits give low values 1 | locus YHR142W, strain chs7, hits give low values 1.03 | locus YHR200W, strain rpn10, hits give low values 1 | locus YIL066C, strain RNR3, hits give low values 0.984 | locus YIL073C, strain SPO22, hits give low values 1.02 | locus YIL125W, strain kgd1, hits give low values 0.988 | locus YIR030C, strain dcg1, hits give low values 0.995 | locus YJL092W, strain hpr5, hits give low values 1 | locus YJL095W, strain BCK1 (second series), hits give low values 0.998 | locus YJL095W, strain BCK1, hits give low values 0.965 and 0.985 | locus YJL115W, strain asf1, hits give low values 0.999 | locus YJL129C, strain trk1, hits give low values 1.01 | locus YJL134W, strain LCB3, hits give low values 0.994 | locus YJL154C, strain vps35, hits give low values 1.01 | locus YJL164C, strain tpk1, hits give low values 1.01 | locus YJL166W, strain qcr8, hits give low values 0.99 | locus YJL168C, strain set2, hits give low values 0.99 | locus YJL187C, strain SWE1 (second series), hits give low values 0.97 | locus YJL187C, strain SWE1, hits give low values 1 | locus YJR043C, strain POL32, hits give low values 0.99
